Only some compounds are listed: those with a hit (about 3.9% of all), similar ones and a draw of the others.
BoNT-A LC inh2 – BoNT/A light chain protease inhibitors, primary screen, biochemical, flow cytometry, MLPCN library; Botulinum neurotoxin type A light chain protease (Clostridium botulinum A str. ATCC 3502); multiplex microsphere protease substrate cleavage; inhibition, % at 10 µM; actives 0.17% (n = 360,000); further: plate controls were buffer without enzyme for full effect and enzyme alone for no effect
Anthrax LF prot – Bacillus anthracis LF protease inhibitors, primary screen, biochemical, multiplex microsphere, MLPCN library; Lethal factor (Bacillus anthracis), P15917; multiplex microsphere protease cleavage assay; inhibition, % at 10 µM; actives 0.12% (n = 360,000); AID 588501, 2011; further: plate controls were buffer without enzyme for full effect and enzyme alone for no effect
Target sequence (P15917 whole entry, looked up): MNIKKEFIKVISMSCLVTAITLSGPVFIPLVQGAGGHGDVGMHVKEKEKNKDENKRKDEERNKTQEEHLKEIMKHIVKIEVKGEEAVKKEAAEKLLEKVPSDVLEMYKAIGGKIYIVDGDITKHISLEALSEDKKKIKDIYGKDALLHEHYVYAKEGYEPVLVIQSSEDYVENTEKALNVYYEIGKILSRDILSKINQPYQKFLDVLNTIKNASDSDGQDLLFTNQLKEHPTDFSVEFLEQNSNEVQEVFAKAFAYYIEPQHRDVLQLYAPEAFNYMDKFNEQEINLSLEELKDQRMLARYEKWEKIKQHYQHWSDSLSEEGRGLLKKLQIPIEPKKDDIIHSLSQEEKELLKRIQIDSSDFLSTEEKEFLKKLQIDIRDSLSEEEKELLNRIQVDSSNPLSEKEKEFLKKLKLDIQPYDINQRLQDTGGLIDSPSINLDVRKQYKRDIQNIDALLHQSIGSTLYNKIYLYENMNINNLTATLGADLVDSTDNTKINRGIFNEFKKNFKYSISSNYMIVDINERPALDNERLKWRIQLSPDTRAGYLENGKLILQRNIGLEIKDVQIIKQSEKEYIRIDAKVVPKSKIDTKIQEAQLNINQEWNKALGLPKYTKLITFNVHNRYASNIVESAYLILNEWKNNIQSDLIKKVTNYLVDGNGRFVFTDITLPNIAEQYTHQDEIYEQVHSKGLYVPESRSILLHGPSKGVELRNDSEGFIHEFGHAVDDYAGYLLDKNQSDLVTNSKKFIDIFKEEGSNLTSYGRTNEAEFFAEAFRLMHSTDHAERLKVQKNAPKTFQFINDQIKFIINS
Autofluor counter – counter-screen for toxin protease inhibitors: compound fluorescence; compound autofluorescence counterscreen, microsphere flow cytometry; active compounds read high; fluorescence intensity (test concentration not listed); actives 3.1% (n = 360,000); AID 624483; in the data active means fluorescence intensity above about 16000; inconclusive means no clear call, values can overlap the other calls
SARS 3CLpro inh – SARS-CoV 3CLpro protease inhibitors, primary screen, biochemical, quenched FRET. recombinant SARS-CoV 3CLpro, quenched FRET peptide cleavage. actives 0.14% (n = 290,000). inhibition, % at 6 µM. Replicase polyprotein 1ab (Severe acute respiratory syndrome coronavirus), P0C6X7; in the data active means inhibition above about 12%
BoNT-F LC inh – BoNT/F light chain protease inhibitors, primary screen, biochemical, flow cytometry, MLPCN library; AID 588497, 2011; Multiplex microsphere protease cleavage assay; Botulinum neurotoxin type F light chain protease (Clostridium botulinum); actives 0.22% (n = 360,000); inhibition, % at 10 µM; in the data active means inhibition above about 35%, passing the limit was not always enough; inconclusive means no clear call, values can overlap the other calls; further: plate controls were buffer without enzyme for full effect and enzyme alone for no effect
CCHF vOTU inh – CCHFV vOTU protease inhibitors, primary screen, biochemical, Pep-AMC substrate, fluorescence. Crimean-Congo hemorrhagic fever virus L polyprotein viral ovarian tumor (vOTU) protease …. actives 0.55% (n = 370,000). AID 651958, 2012. inhibition, % at 11.5 µM; in the data active means inhibition above about 30%; further: 0% = vehicle wells with enzyme and 100% = no enzyme wells
* hit, by the source's call; ? = inconclusive; · = not tested or not shown. Unless noted, no stated cut-off is given here; in the data, active means inhibition above about 30%; inconclusive means no clear call, values can overlap the other calls; inactive means below that.

SMILES | BoNT-A LC inh2 | Anthrax LF prot | Autofluor counter | SARS 3CLpro inh | BoNT-F LC inh | CCHF vOTU inh
C1CCN(c2nc3nonc3nc2N2CCCCC2)CC1 | -3 | -4 | 24347* | -3 | -4 | ·
Cc1nc(SCC(=O)c2ccc(F)cc2)n[nH]1 | 1 | 0 | 21307* | 7 | 2 | -1
CN(Cc1ccccc1)C(=O)c1ncn2c1C(=O)N(C)CC2 | 0 | -1 | 3542 | · | -2 | -6
CCCCNc1oc(-c2ccc(OC)cc2)nc1S(=O)(=O)c1ccccc1 | -1 | -1 | 21088* | 6 | -2 | -9
CC(C)Oc1ccc(S(=O)(=O)N2CCOCC2)cc1NC(=O)CC1OC(=O)c2ccccc21 (stereo not given) | -5 | -1 | ? | · | 3 | -10
COc1ccc(-c2nn3c(COc4ccccc4)nnc3s2)cc1OC | -2 | -4 | 17330* | 4 | -3 | -6
Cc1ccc(CSc2nnc(-c3cccs3)n2C)cc1 | 0 | -1 | 13667 | 2 | -10 | -1
COc1ccc(C(C(=O)NC2CCCC2)N(C(=O)c2snc(-c3ccc(F)cc3)c2N)c2ccc(F)cc2)cc1 (stereo not given) | -2 | -2 | 24202* | 4 | -2 | -3
Clc1ccc(COn2c(-c3ccc(Cl)cc3)nc3ccccc32)cc1 | ? | 0 | 21296* | 2 | -7 | -2
COc1ccc(CCn2c(O)c(C=NCc3ccc4c(c3)OCO4)c(=O)[nH]c2=O)cc1OC | -1 | 12 | 9798 | 2 | 0 | 0
COc1ccc(C(=O)NCc2ccccc2OC)c(OC)c1 | ? | -2 | 20943* | -1 | -3 | -5
CC(C)C[C@H]1COc2cc(Br)ccc2S(=O)(=O)N1Cc1cn(Cc2ccco2)nn1 | · | · | · | · | · | 7
C=CCN1C(=O)[C@@H](CC(=O)N2CCOCC2)[C@]2(C(=O)OCC)CCCCC/C=C/12 | · | · | · | · | · | 2
CCOC(=O)Cn1cc(CN2CCS(=O)(=O)N(Cc3ccc(OC)cc3)C(C(=O)OC)C2)nn1 (stereo not given) | · | · | · | · | · | -6
COCCn1c(SCC(=O)Nc2ccc(S(=O)(=O)N3CCOCC3)cc2)nc2ccccc21 | ? | -6 | 23038* | 3 | -4 | -5
Cc1onc(C(=O)Nc2c(C)n(C)n(-c3ccccc3)c2=O)c1[N+](=O)[O-] | 0 | -2 | 4638 | -3 | 5 | 23
COc1cc(/C=N/NC(=O)c2ccncc2)ccc1OC(C)=O | 0 | -18 | 3879 | 2 | -14 | -1
COc1ccccc1C1(CC(=O)N2CCCCC2)CCOC(C(C)C)C1 (stereo not given) | 0 | 3 | 16312* | -3 | -2 | 0
CCOc1cccc(-c2c(C(=O)N/N=C(\C)c3cccs3)nnn2-c2nonc2N)c1 | 0 | -1 | 6181 | 7 | -5 | 19
Cc1ccc(S(=O)(=O)N(CC(O)CN2C(=O)NC(C)(C)C2=O)c2ccccc2)cc1 (stereo not given) | 0 | 1 | 3026 | 0 | -4 | -9
COc1ccc(CCN2C(=O)CC(N3CCN(C/C=C/c4ccccc4)CC3)C2=O)cc1OC (stereo not given) | 3 | 0 | 4039 | 3 | ? | -10
O=C(Cc1ccccc1)Nc1c2c(nn1-c1cccc(Cl)c1)CS(=O)(=O)C2 | 8 | 1 | 20201* | -3 | 9 | -5
Cc1ccnc(NS(=O)(=O)c2ccc(NC(=O)C3C4C=CC(C4)C3C(=O)O)cc2)n1 (stereo not given) | 0 | -2 | 4120 | 3 | 0 | -4
Cc1cc(NC(=O)CCC(=O)N(Cc2cccnc2)C(C(=O)NC(C)(C)C)c2ccccc2Cl)no1 (stereo not given) | -2 | 10 | 3859 | 1 | -4 | 13
OC(CN1CCNCC1)Cn1ccc2ccccc21 (stereo not given) | · | · | · | -3 | · | ·
SMILES | BoNT-A LC inh2 | Anthrax LF prot | Autofluor counter | SARS 3CLpro inh | BoNT-F LC inh | CCHF vOTU inh
COc1ccc(Cn2c(=O)oc3ccc(C)cc32)cc1OC | 0 | -1 | 22068* | -5 | 2 | 3
CNC(=S)N(Cc1ccco1)Cc1cc2cc(OC)ccc2[nH]c1=O | 0 | 4 | 3179 | -1 | -6 | 8
COc1ccc(C2CC(C(F)(F)F)n3nc(CO)c(Cl)c3N2)cc1OC (stereo not given) | 0 | -1 | 16477* | -4 | -2 | -3
O=C(CSc1nnc(-c2ccncc2)n1CC1CCCO1)Nc1cccc(O)c1 (stereo not given) | 1 | -4 | 22751* | -2 | 3 | 1
Cc1ccc2nc(/C(C#N)=C\c3cc(C)n(-c4cccc([N+](=O)[O-])c4)c3C)[nH]c2c1 | ? | -3 | 16239* | 8 | -5 | 3
O=C(Cc1cn(Cc2ccccc2)c2ccccc12)Nc1ccc(Oc2cccnc2)cc1 | · | · | · | · | · | 6
Cc1onc(-c2ccccc2Cl)c1C(=O)N1CCN(c2ccccc2)CC1 | ? | -4 | 22146* | -3 | 2 | 2
CCc1ccc(NC(=O)c2cc(-c3ccco3)on2)cc1 | -2 | -1 | 24283* | 5 | -3 | -20
O=C(Nc1nnc(SCc2ccccc2)s1)c1cccs1 | 0 | -2 | 2670 | -4 | 0 | 17
N#Cc1nc(-c2ccc(Cl)cc2)oc1NCc1cccc2c1OCO2 | 1 | -1 | 19143* | 3 | -2 | -3
Cc1cc(C)cc(NC(=O)N2CCC(c3nc4ccccc4o3)CC2)c1 | -2 | -1 | 20562* | -1 | -3 | -13
O=C(OCc1nnc(-c2ccc(Cl)cc2)o1)C12CC3CC(CC(O)(C3)C1)C2 | 0 | -8 | 5072 | -4 | -5 | -7
Cc1ccccc1-c1nnn(CC(=O)Nc2ccc3c(c2)OCO3)n1 | 0 | -5 | 4183 | -4 | -1 | 14
COc1ccc(-n2c(SCC(=O)N3CCCC3)nc3ccccc3c2=O)cc1 | · | · | · | -1 | · | ·
Cc1ccc(CNn2cnnc2SCc2ccc(F)cc2)cc1 | 0 | -3 | 22609* | 5 | -1 | 3
O=C(COc1ccc2ccccc2c1Br)N1CCN(c2ccccn2)CC1 | 2 | -1 | 21691* | -6 | 1 | 0
Cc1cc(C)n(CC(C)NCc2cn[nH]c2-c2ccc(C)c(C)c2)n1 (stereo not given) | -5 | -4 | 28071* | -1 | 13 | -10
COc1cc(C(=O)NC2=NCCS2)ccc1OCc1c(C)noc1C | ? | 0 | 20499* | -6 | -6 | 7
COC(=O)[C@H]1C[C@@]2(N3CCCC3)c3ccccc3N[C@H]2N1S(C)(=O)=O | · | · | · | · | · | -4
Cc1nnc(SCC(=O)NC2CCCc3c2cnn3-c2ccccc2F)o1 (stereo not given) | 0 | 2 | 5323 | 0 | -1 | 9
CCOC(=O)COc1ccc(S(=O)(=O)Nc2cccc(SC)c2)cc1 | -3 | 0 | 21447* | -3 | -5 | -1
CCCCCc1ccc(CC(=O)O)cc1 | ? | -6 | 25330* | 2 | -5 | 6
CCOc1ccc(CN2CCNC(=O)C2CC(=O)NCCN2CCOC2=O)cc1 (stereo not given) | -3 | -4 | 4890 | 3 | -14 | 12
COc1ccc(NC(C)=O)cc1NC(=O)CSc1nnc(-c2ccc(F)cc2)n1N | 0 | -3 | 20810* | 3 | -2 | -4
COc1ccc2c(c1)CN1CN(Cc3ccc(F)cc3)S(=O)(=O)CC21 (stereo not given) | · | · | · | · | · | 4
